In all, about 5,500 compounds went through this assay and about 2,000 (36%) were called active. About 18% were inconclusive and are not listed. No stated cut-off is given here; in the data, active means normalized growth mostly below about 0.91 (no sharp cut-off); inconclusive means no clear call, values can overlap the other calls; inactive means mostly above about 0.92. Some of the results follow.
Experiment: chemical genetic growth profiling, strain panel (AID 1159580);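 further: tested at 20 µM; growth read once vehicle control cultures reached saturation at 30 °C; 1 = growth at the plate median or of vehicle wells; lower values mean less growth of the strain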
Settings: growth OD

Measured: normalized growth

O=C(O)CNCP(=O)(O)O
inactive: S. cerevisiae deletion strains, locus YJR075W, strain HOC1, active compounds read low 1.01 | S. cerevisiae deletion strains, locus YKL009W, strain mrt4, active compounds read low 1.04 | S. cerevisiae deletion strains, locus YKL068W, active compounds read low 1.01 | S. cerevisiae deletion strains, locus YKL085W, strain MDH1 (second series), active compounds read low 1 | S. cerevisiae deletion strains, locus YKL085W, strain MDH1, active compounds read low 1 | S. cerevisiae deletion strains, locus YKL160W, strain elf1, active compounds read low 1.02 | S. cerevisiae deletion strains, locus YKL190W, strain CNB1, active compounds read low 1.01 | S. cerevisiae deletion strains, locus YKR001C, strain vps1, active compounds read low 1.02 | S. cerevisiae deletion strains, locus YKR026C, strain gcn3, active compounds read low 1.02 | S. cerevisiae deletion strains, locus YKR091W, strain srl3, active compounds read low 1.01 | S. cerevisiae deletion strains, locus YLL001W, strain dnm1, active compounds read low 1.02 | S. cerevisiae deletion strains, locus YLL026W, active compounds read low 1.01 | S. cerevisiae deletion strains, locus YLL041C, strain sdh2, active compounds read low 1.01 | S. cerevisiae deletion strains, locus YLR027C, strain aat2, active compounds read low 1.01 | S. cerevisiae deletion strains, locus YLR039C, strain RIC1, active compounds read low 1.03 | S. cerevisiae deletion strains, locus YLR058C, strain SHM2, active compounds read low 1.01 | S. cerevisiae deletion strains, locus YLR102C, strain apc9, active compounds read low 1.01 | S. cerevisiae deletion strains, locus YLR113W, strain HOG1, active compounds read low 1.02 | S. cerevisiae deletion strains, locus YLR221C, strain rsa3, active compounds read low 1.01 | S. cerevisiae deletion strains, locus YLR258W, strain gsy2, active compounds read low 1.02 | S. cerevisiae deletion strains, locus YLR262C, strain YPT6 (second series), active compounds read low 1.03 | S. cerevisiae deletion strains, locus YLR262C, strain YPT6, active compounds read low 1.03 | S. cerevisiae deletion strains, locus YLR268W, strain sec22, active compounds read low 1 | S. cerevisiae deletion strains, locus YLR320W, strain mms22, active compounds read low 1.03 | S. cerevisiae deletion strains, locus YLR330W, strain CHS5, active compounds read low 1.01 | S. cerevisiae deletion strains, locus YLR342W, strain FKS1 (second series), active compounds read low 1.03 | S. cerevisiae deletion strains, locus YLR342W, strain FKS1, active compounds read low 1.03 | S. cerevisiae deletion strains, locus YLR357W, strain rsc2, active compounds read low 1.03 | S. cerevisiae deletion strains, locus YLR370C, strain arc18, active compounds read low 1 | S. cerevisiae deletion strains, locus YLR371W, strain rom2, active compounds read low 1.01 | S. cerevisiae deletion strains, locus YLR384C, strain iki3, active compounds read low 0.993 | S. cerevisiae deletion strains, locus YLR418C, strain cdc73, active compounds read low 1.02 | S. cerevisiae deletion strains, locus YML016C, strain PPZ1, active compounds read low 1 | S. cerevisiae deletion strains, locus YML032C, strain rad52, active compounds read low 1.01 | S. cerevisiae deletion strains, locus YML120C, strain ndi1, active compounds read low 1.02 | S. cerevisiae deletion strains, locus YML124C, strain tub3, active compounds read low 1.01 | S. cerevisiae deletion strains, locus YMR058W, strain fet3, active compounds read low 1.02 | S. cerevisiae deletion strains, locus YMR078C, strain ctf18, active compounds read low 1.01 | S. cerevisiae deletion strains, locus YMR125W, strain sto1, active compounds read low 1.02 | S. cerevisiae deletion strains, locus YMR129W, active compounds read low 1.01 | S. cerevisiae deletion strains, locus YMR205C, strain PFK2, active compounds read low 1.05 | S. cerevisiae deletion strains, locus YMR223W, strain ubp8, active compounds read low 1.01 | S. cerevisiae deletion strains, locus YMR231W, strain pep5, active compounds read low 1 | S. cerevisiae deletion strains, locus YMR263W, strain SAP30, active compounds read low 1.01 | S. cerevisiae deletion strains, locus YMR307W, strain GAS1, active compounds read low 0.975 | S. cerevisiae deletion strains, locus YNL067W, strain RPL9B, active compounds read low 1.02 | S. cerevisiae deletion strains, locus YNL071W, strain lat1, active compounds read low 1.02 | S. cerevisiae deletion strains, locus YNL128W, strain TEP1, active compounds read low 1 | S. cerevisiae deletion strains, locus YNL153C, strain GIM3, active compounds read low 1 | S. cerevisiae deletion strains, locus YNL183C, strain NPR1, active compounds read low 0.917 | S. cerevisiae deletion strains, locus YNL209W, strain ssb2, active compounds read low 1.03 | S. cerevisiae deletion strains, locus YNL233W, strain BNI4, active compounds read low 1.02 | S. cerevisiae deletion strains, locus YNL248C, strain rpa49, active compounds read low 1.01 | S. cerevisiae deletion strains, locus YNL250W, strain rad50, active compounds read low 1 | S. cerevisiae deletion strains, locus YNL271C, strain bni1, active compounds read low 1.01 | S. cerevisiae deletion strains, locus YNL298W, strain CLA4, active compounds read low 1.02 | S. cerevisiae deletion strains, locus YNL307C, strain MCK1, active compounds read low 1.02 | S. cerevisiae deletion strains, locus YNL322C, strain KRE1 (second series), active compounds read low 1.02 | S. cerevisiae deletion strains, locus YNL322C, strain KRE1, active compounds read low 1 | S. cerevisiae deletion strains, locus YNR049C, strain mso1, active compounds read low 1.02 | S. cerevisiae deletion strains, locus YNR052C, strain pop2, active compounds read low 1.01 | S. cerevisiae deletion strains, locus YOL006C, strain TOP1, active compounds read low 1.05 | S. cerevisiae deletion strains, locus YOL012C, strain htz1 0.788 | S. cerevisiae deletion strains, locus YOL147C, strain pex11, active compounds read low 1.01 | S. cerevisiae deletion strains, locus YOR001W, strain rrp6, active compounds read low 1.01 | S. cerevisiae deletion strains, locus YOR061W, strain CKA2, active compounds read low 1 | S. cerevisiae deletion strains, locus YOR069W, strain VPS5, active compounds read low 1.01 | S. cerevisiae deletion strains, locus YOR070C, strain gyp1, active compounds read low 1.02 | S. cerevisiae deletion strains, locus YOR080W, strain dia2, active compounds read low 1.01 | S. cerevisiae deletion strains, locus YOR083W, strain WHI5, active compounds read low 1.01 | S. cerevisiae deletion strains, locus YOR106W, strain vam3, active compounds read low 1.02 | S. cerevisiae deletion strains, locus YOR136W, strain idh2, active compounds read low 1.02 | S. cerevisiae deletion strains, locus YOR144C, strain elg1, active compounds read low 1.02 | S. cerevisiae deletion strains, locus YOR184W, strain ser1, active compounds read low 1.02 | S. cerevisiae deletion strains, locus YOR231W, strain MKK1, active compounds read low 0.977 | S. cerevisiae deletion strains, locus YOR265W, strain rbl2, active compounds read low 1.01 | S. cerevisiae deletion strains, locus YOR270C, strain vph1, active compounds read low 1.03 | S. cerevisiae deletion strains, locus YOR290C, strain snf2, active compounds read low 1.02 | S. cerevisiae deletion strains, locus YOR316C, strain cot1, active compounds read low 1.01 | S. cerevisiae deletion strains, locus YPL051W, strain arl3, active compounds read low 1.02 | S. cerevisiae deletion strains, locus YPL055C, strain LGE1, active compounds read low 0.987 | S. cerevisiae deletion strains, locus YPL078C, strain atp4, active compounds read low 1.02 | S. cerevisiae deletion strains, locus YPL106C, strain sse1, active compounds read low 1.02 | S. cerevisiae deletion strains, locus YPL240C, strain hsp82, active compounds read low 1.02 | S. cerevisiae deletion strains, locus YPL241C, strain CIN2, active compounds read low 0.999 | S. cerevisiae deletion strains, locus YPL256C, strain CLN2, active compounds read low 0.962 | S. cerevisiae deletion strains, locus YPR119W, strain clb2, active compounds read low 1.01 | S. cerevisiae deletion strains, locus YPR141C, strain kar3, active compounds read low 1.02 | S. cerevisiae deletion strains, locus YPR163C, strain tif3, active compounds read low 1.01 | S. cerevisiae deletion strains, locus YPR167C, strain met16, active compounds read low 1.02 | S. cerevisiae deletion strains, strain wtn01, active compounds read low 1.01 | S. cerevisiae strains, strain wild type, active compounds read low 0.997

Source: PubChem BioAssay AID1159580 (chemical genetic matrix, 2015)
